The subject of the experiment is Plasmodium falciparum NF54 stage V gametocytes. As to the kind of experiment: viability index relative to DMSO control (fraction); higher = less gametocyte killing. The conditions noted are these: 2.5 µM, incubation time: 72 h. The gist of the method: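 Stage V gametocytes of P. falciparum NF54 were held in serum-free screening medium at 0.75% gametocytemia and 1.25% hematocrit, 10 µl per well of a 1,536-well plate, and exposed to compound at 2.5 µM for 72 hr at 37°C under low oxygen. A 3 µl mix of 2.5 µM MitoTracker Red CMXRos with 0.13% saponin was then added for one to two hours, after which one field per well was imaged and red particles of 20–70 µm2 were counted. The viability index equals this count divided by the plate mean from wells given solvent alone.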

The mark [1] stands for this setting: library set: Broad Institute DOS.
Where [2] appears, read: library set: Broad Institute Blood Stage.

Structures are written as SMILES. ± gives the uncertainty stated by the source. Whole data set: some 9,900 compounds, median “viability index relative to DMSO control” near 1, cut for the lowest 2% near 0.85. Many of the other results were omitted from the sample, so the lowest values are more common in it than they were.

Under setting [1], `C[C@@H]1CN([C@@H](C)CO)C(=O)c2cccc(NC(=O)C3CCOCC3)c2O[C@H]1CN(C)C(=O)Nc1cccc2ccccc12` gave a viability index of 0.966 ± 0.063. In turn, `CO[C@@H]1CN(C)C(=O)c2cc(NC(=O)Nc3cc(F)ccc3F)ccc2OC[C@@H](C)NC[C@H]1C` came in with a viability index under setting [1] of 1.105 ± 0.0072. `CCc1csc(N2[C@H](CO)[C@H](c3ccccc3)[C@@H]2CN(C)C(=O)C2CCC2)n1` came in with a viability index under setting [1] of 1.03 ± 0.059. Under setting [1], `CC(C)(C)S(=O)N1Cc2cc(C(=O)NCc3ccc(Oc4ccccc4)cc3)nc(-c3cccc(-c4cccc(F)c4)c3)c2[C@@H]1CCO` (stereo partly drawn) came in with a viability index of 1.02 ± 0.034.

Regarding `COc1ccc(NC(=O)N(C)C[C@@H]2Oc3c(NC(=O)CCCCCC(=O)Nc4ccccc4N)cccc3C(=O)N([C@@H](C)CO)C[C@@H]2C)cc1`, the viability index under setting [1] came to 0.943 ± 0.058. With `C[C@@H]1CN([C@@H](C)CO)C(=O)c2c(c3ccccc3n2C)-c2ccccc2CO[C@H]1CN(C)C(=O)[C@H]1CCCN1C`, the viability index under setting [1] turned out to be 1.08 ± 0.011.

Under setting [1], `O=C(C1CCC1)N1C[C@@H]2N[C@H](C1)[C@@H]2c1ccc(/C=C/c2ccccc2)cc1` gave a viability index of 0.799 ± 0.019. The compound `O=C(CCN1CCCCC1)N[C@H]1CC[C@@H](CCn2cc(-c3cccc(F)c3)nn2)O[C@H]1CO` returned a viability index under setting [1] of 1.07 ± 0.038. In turn, `COc1ccc(CNC(=O)C[C@H]2CC[C@H](NC(=O)CN(C)C)[C@@H](CO)O2)cc1` yielded a viability index under setting [1] of 1.1 ± 0.008. In the case of `COc1ccccc1C#Cc1ccc([C@H]2[C@H](C#N)N(C(=O)C3CCC3)[C@H]2CO)cc1`, the viability index under setting [1] came to 1.02 ± 0.025. Under setting [1], `COc1ccc(S(=O)(=O)Nc2ccc3c(c2)CC(=O)N([C@H](C)CO)C[C@@H](C)[C@@H](CN(C)C(=O)Nc2c(C)noc2C)O3)cc1` returned a viability index of 1.101 ± 0.0069. `COCc1cn([C@@H]2C[C@@H]3O[C@@H](CO)CC[C@@H]3O[C@@H]2CCc2ccc(-c3ccc(OC)cc3)cc2)nn1` returned a viability index under setting [2] of 0.811 ± 0.063. For `COc1ccc(-c2ccc3c(c2)[C@H]2[C@H](CCN2C(=O)c2cccc(F)c2)[C@@H](CO)N3)cc1`, the viability index under setting [1] was 0.942 ± 0.075. Consider `C[C@H](CO)N1C[C@H](C)[C@@H](CN(C)CC2CC2)OCCCC[C@H](C)Oc2ccc(NC(=O)c3ccccc3)cc2C1=O`, for which the viability index under setting [1] was determined as 1.07 ± 0.02. As for `OC[C@H]1[C@@H](c2ccc(-c3ccc(F)cc3)cc2)[C@@H]2CN(CCC(F)(F)F)CCCCN12`, under setting [2], the viability index turned out to be 0.959 ± 0.057.

Regarding `C/C=C/c1ccc([C@H]2[C@H]3CNC[C@@H]2N3S(=O)(=O)c2ccccc2C)cc1`, the viability index under setting [1] is 1.04 ± 0.027. For `COc1cccc(C#Cc2ccc([C@H]3[C@@H](CO)N4C(=O)CN(C(=O)c5ccccc5)C[C@H]34)cc2)c1`, the viability index under setting [2] is 0.754 ± 0.074. Same read-out and setting: in the case of `COc1ccc2c3c([C@@H](CO)N(C[C@]33CCN(CC3)C(=O)Nc3cccc(F)c3)C(=O)C3CC3)n(C)c2c1` it was 0.807 ± 0.036. `COc1ccccc1C#Cc1ccc([C@@H]2[C@H](CO)N3CCCCN(C(=O)C4CCC4)C[C@@H]23)cc1` had a viability index under setting [1] of 0.967 ± 0.025. Under setting [1], `COCc1cn(CC[C@@H]2CC[C@H](NC(=O)Nc3c(C)noc3C)[C@@H](CO)O2)nn1` came in with a viability index of 1.07 ± 0.097. Consider `Cc1ccc(S(=O)(=O)N(C)C[C@H]2Oc3cc(C#CC4CCCC4)ccc3S(=O)(=O)N([C@H](C)CO)C[C@@H]2C)cc1`, for which, under setting [1], the viability index worked out at 0.676 ± 0.26.

`Cc1ccc(S(=O)(=O)N(C)C[C@@H]2Oc3c(NS(C)(=O)=O)cccc3C(=O)N([C@H](C)CO)C[C@@H]2C)cc1` returned a viability index under setting [1] of 0.939 ± 0.13. For `C[C@@H]1CN([C@@H](C)CO)C(=O)CCCn2nncc2CO[C@H]1CN(C)S(=O)(=O)c1ccc(Oc2ccccc2)nc1`, the viability index under setting [1] was determined as 1 ± 0.074.

(Values after the supplement of paper PMC4723716.)
